According to PubChem BioAssay (NCI):
This is part of a sample that, as a whole, favours compounds with a hit. Of some 83,000 tested, about 20% had one in any assay.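 A percent growth of 40 corresponds to 60% growth inhibition; 0 means no net growth; -100 means all cells died. Active threshold: below 10.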 Calls of active or inactive are those of the source.

The molecules below were run on MDA-MB-468 breast (assay: NCI-60 one-dose screen, 48 h (100 = growth as untreated, 0 = no growth, -100 = all killed)). Conditions: 10 µM unless noted.

| Structure (SMILES) | growth |
| --- | --- |
| O=C1/C(=C/c2ccc(F)cc2)CN(Cc2cn(CCNc3ccnc4cc(Cl)ccc34)nn2)C/C1=C\c1ccc(F)cc1 | -64.2% (active) |
| Cn1cc(-c2nn3cc(-c4cccs4)nc3s2)c2cc(F)ccc21 | 44.4% (inactive) |
| COc1cc(C2C3=C(COC3=O)N(CCO)c3cc4c(cc32)CCC4)cc(OC)c1OC (stereo not drawn) | 0.574% (active) |
